Laboratory results as given in PubChem BioAssay AID1159580 (chemical genetic matrix, 2015).
Several values for one entry are separate records, joined by “and”; a condition that tells them apart may be missing. Equal entries are not always repeated. Screen size: about 5,500 compounds; about 2,000 (36%) were called active. About 18% were inconclusive and are not listed. Rule as the data show it: active = normalized growth mostly below about 0.91 (no sharp cut-off); inconclusive = no clear call, values can overlap the other calls; inactive = mostly above about 0.92. The list shows a part of the results.

Test: chemical genetic growth profiling, strain panel (AID 1159580);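 also: tested at 20 µM; growth read once vehicle control cultures reached saturation at 30 °C; 1 = growth at the plate median or of vehicle wells; lower values mean less growth of the strain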
Conditions: S. cerevisiae deletion strains, growth OD

Question: With `CC(C)c1ccc2c(c1O)CC[C@H]1C3=C(CC[C@]21C)C(=O)OC3` as the molecule, how does the normalized growth (locus YAL013W, strain DEP1, stronger effect = lower value) read?
Answer: Its normalized growth is 0.847 (active).

Question: What about the normalized growth (locus YAL021C, strain ccr4, stronger effect = lower value) of the same molecule?
Answer: Its normalized growth is 0.999 (inactive).

Question: And the normalized growth (locus YAL026C, strain drs2, stronger effect = lower value)?
Answer: The normalized growth was 0.946 (inactive).

Question: And the normalized growth (locus YAL030W, strain snc1, stronger effect = lower value)?
Answer: The normalized growth was 0.969 (inactive).

Question: What about the normalized growth (locus YBL061C, strain skt5, stronger effect = lower value) of the same molecule?
Answer: Its normalized growth is 0.962 (inactive).

Question: And the normalized growth (locus YBR009C, strain hhf1, stronger effect = lower value)?
Answer: The normalized growth was 0.96 (inactive).

Question: And the normalized growth (locus YBR021W, strain FUR4, stronger effect = lower value)?
Answer: Its normalized growth is 0.903 (inactive).

Question: What about the normalized growth (locus YBR023C, strain chs3, stronger effect = lower value) of the same molecule?
Answer: Its normalized growth is 0.957 (inactive).

Question: What about the normalized growth (locus YBR171W, strain sec66, stronger effect = lower value) of the same molecule?
Answer: The normalized growth was 0.935 (inactive).

Question: And the normalized growth (locus YBR229C, strain ROT2, stronger effect = lower value)?
Answer: Its normalized growth is 0.97 (inactive).

Question: And the normalized growth (locus YBR231C, strain swc5, stronger effect = lower value)?
Answer: The normalized growth was 0.957 (inactive).

Question: What about the normalized growth (locus YBR279W, strain paf1, stronger effect = lower value) of the same molecule?
Answer: The normalized growth was 0.979 (inactive).

Question: And the normalized growth (locus YCL011C, strain gbp2, stronger effect = lower value)?
Answer: The normalized growth was 0.933 (inactive).

Question: What about the normalized growth (locus YCL016C, strain dcc1, stronger effect = lower value) of the same molecule?
Answer: Its normalized growth is 0.973 (inactive).

Question: And the normalized growth (locus YCL029C, strain bik1, stronger effect = lower value)?
Answer: The normalized growth was 0.912 (inactive).

Question: And the normalized growth (locus YCL061C, strain MRC1, stronger effect = lower value)?
Answer: The normalized growth was 0.925 (inactive).

Question: And the normalized growth (locus YCL069W, strain vba3, stronger effect = lower value)?
Answer: The normalized growth was 0.95 (inactive).

Question: And the normalized growth (locus YCR088W, strain abp1, stronger effect = lower value)?
Answer: Its normalized growth is 0.933 (inactive).

Question: What about the normalized growth (locus YDL005C, strain med2, stronger effect = lower value) of the same molecule?
Answer: Its normalized growth is 0.961 (inactive).

Question: And the normalized growth (locus YDL035C, strain GPR1, stronger effect = lower value)?
Answer: Its normalized growth is 0.943 (inactive).

Question: What about the normalized growth (locus YDL040C, strain nat1, stronger effect = lower value) of the same molecule?
Answer: Its normalized growth is 0.965 (inactive).

Question: What about the normalized growth (locus YDL074C, strain BRE1, stronger effect = lower value) of the same molecule?
Answer: Its normalized growth is 0.617 (active).

Question: What about the normalized growth (locus YDL101C, strain DUN1, stronger effect = lower value) of the same molecule?
Answer: The normalized growth was 0.943 (inactive).

Question: And the normalized growth (locus YDL134C, strain PPH21, stronger effect = lower value)?
Answer: Its normalized growth is 0.8 (active).

Question: And the normalized growth (locus YDL185W, strain tfp1, stronger effect = lower value)?
Answer: The normalized growth was 0.988 (inactive).

Question: And the normalized growth (locus YDL192W, strain arf1, stronger effect = lower value)?
Answer: Its normalized growth is 0.898 (active).

Question: And the normalized growth (locus YDR001C, strain nth1, stronger effect = lower value)?
Answer: Its normalized growth is 0.935 (inactive).

Question: And the normalized growth (locus YDR069C, strain doa4, stronger effect = lower value)?
Answer: Its normalized growth is 0.996 (inactive).

Question: What about the normalized growth (locus YDR101C, strain arx1, stronger effect = lower value) of the same molecule?
Answer: The normalized growth was 0.968 (inactive).

Question: What about the normalized growth (locus YDR137W, strain rgp1, stronger effect = lower value) of the same molecule?
Answer: The normalized growth was 0.825 (active).

Question: And the normalized growth (locus YDR150W, strain NUM1, stronger effect = lower value)?
Answer: Its normalized growth is 0.959 (inactive).

Question: What about the normalized growth (locus YDR159W, strain sac3, stronger effect = lower value) of the same molecule?
Answer: Its normalized growth is 1 (inactive).

Question: What about the normalized growth (locus YDR162C, strain NBP2, stronger effect = lower value) of the same molecule?
Answer: Its normalized growth is 0.81 (active).

Question: And the normalized growth (locus YDR195W, strain ref2)?
Answer: Its normalized growth is 1.01 (inactive).

Question: What about the normalized growth (locus YDR297W, strain sur2, stronger effect = lower value) of the same molecule?
Answer: Its normalized growth is 0.966 (inactive).

Question: What about the normalized growth (locus YDR318W, strain mcm21, stronger effect = lower value) of the same molecule?
Answer: Its normalized growth is 0.886 (active).

Question: What about the normalized growth (locus YDR334W, strain swr1, stronger effect = lower value) of the same molecule?
Answer: The normalized growth was 0.956 (inactive).

Question: And the normalized growth (locus YDR335W, strain msn5, stronger effect = lower value)?
Answer: The normalized growth was 0.973 (inactive).

Question: What about the normalized growth (locus YDR388W, stronger effect = lower value) of the same molecule?
Answer: Its normalized growth is 0.99 (inactive).

Question: And the normalized growth (locus YDR392W, strain spt3, stronger effect = lower value)?
Answer: The normalized growth was 0.542 (active).

Question: What about the normalized growth (locus YDR502C, strain sam2, stronger effect = lower value) of the same molecule?
Answer: The normalized growth was 0.913 (active).

Question: And the normalized growth (locus YEL003W, strain gim4, stronger effect = lower value)?
Answer: Its normalized growth is 0.936 (inactive).

Question: And the normalized growth (locus YEL037C, strain rad23, stronger effect = lower value)?
Answer: Its normalized growth is 0.941 (inactive).

Question: What about the normalized growth (locus YEL061C, strain CIN8 (second series), stronger effect = lower value) of the same molecule?
Answer: The normalized growth was 0.939 (inactive).

Question: And the normalized growth (locus YEL061C, strain CIN8, stronger effect = lower value)?
Answer: The normalized growth was 0.772 (active).

Question: And the normalized growth (locus YER015W, strain faa2, stronger effect = lower value)?
Answer: The normalized growth was 0.961 (inactive).

Question: And the normalized growth (locus YER016W, strain bim1, stronger effect = lower value)?
Answer: The normalized growth was 0.976 (inactive).

Question: What about the normalized growth (locus YER110C, stronger effect = lower value) of the same molecule?
Answer: The normalized growth was 0.943 (inactive).

Question: And the normalized growth (locus YER111C, strain swi4, stronger effect = lower value)?
Answer: The normalized growth was 0.946 (inactive).

Question: And the normalized growth (locus YER155C, strain BEM2 (second series), stronger effect = lower value)?
Answer: The normalized growth was 0.807 (active).

Question: And the normalized growth (locus YER155C, strain BEM2, stronger effect = lower value)?
Answer: The normalized growth was 0.846 (active).

Question: And the normalized growth (locus YER167W, strain BCK2, stronger effect = lower value)?
Answer: Its normalized growth is 0.781 (active).

Question: And the normalized growth (locus YFR010W, strain ubp6, stronger effect = lower value)?
Answer: The normalized growth was 0.952 (inactive).

Question: And the normalized growth (locus YGL078C, strain dbp3, stronger effect = lower value)?
Answer: Its normalized growth is 0.962 (inactive).

Question: What about the normalized growth (locus YGL086W, strain mad1, stronger effect = lower value) of the same molecule?
Answer: The normalized growth was 0.867 (active).

Question: What about the normalized growth (locus YGL167C, strain pmr1, stronger effect = lower value) of the same molecule?
Answer: Its normalized growth is 0.967 (inactive).

Question: What about the normalized growth (locus YGL173C, strain kem1, stronger effect = lower value) of the same molecule?
Answer: Its normalized growth is 0.971 (inactive).

Question: What about the normalized growth (locus YGL227W, strain vid30, stronger effect = lower value) of the same molecule?
Answer: The normalized growth was 0.945 (inactive).

Question: What about the normalized growth (locus YGL240W, strain doc1, stronger effect = lower value) of the same molecule?
Answer: Its normalized growth is 0.953 (inactive).

Question: What about the normalized growth (locus YGL248W, strain PDE1, stronger effect = lower value) of the same molecule?
Answer: The normalized growth was 0.754 (active).

Question: And the normalized growth (locus YGL253W, strain hxk2, stronger effect = lower value)?
Answer: Its normalized growth is 0.987 (inactive).

Question: And the normalized growth (locus YGR078C, strain PAC10, stronger effect = lower value)?
Answer: The normalized growth was 0.718 (active).

Question: And the normalized growth (locus YGR135W, strain pre9, stronger effect = lower value)?
Answer: Its normalized growth is 0.953 (inactive).

Question: And the normalized growth (locus YGR252W, strain gcn5, stronger effect = lower value)?
Answer: The normalized growth was 0.916 (inactive).

Question: And the normalized growth (locus YHR013C, strain ard1, stronger effect = lower value)?
Answer: The normalized growth was 1.02 (inactive).

Question: And the normalized growth (locus YHR027C, strain rpn1, stronger effect = lower value)?
Answer: Its normalized growth is 0.994 (inactive).

Question: And the normalized growth (locus YHR030C, strain SLT2, stronger effect = lower value)?
Answer: Its normalized growth is 0.661 (active) and 0.918 (inactive).

Question: What about the normalized growth (locus YHR079C, strain IRE1 (second series), stronger effect = lower value) of the same molecule?
Answer: Its normalized growth is 0.959 (inactive).

Question: What about the normalized growth (locus YHR079C, strain IRE1, stronger effect = lower value) of the same molecule?
Answer: Its normalized growth is 0.927 (inactive).

Question: What about the normalized growth (locus YHR094C, strain hxt1, stronger effect = lower value) of the same molecule?
Answer: The normalized growth was 0.971 (inactive).

Question: And the normalized growth (locus YHR129C, strain ARP1, stronger effect = lower value)?
Answer: Its normalized growth is 0.798 (active).

Question: And the normalized growth (locus YHR142W, strain chs7, stronger effect = lower value)?
Answer: Its normalized growth is 0.867 (active).

Question: And the normalized growth (locus YHR200W, strain rpn10, stronger effect = lower value)?
Answer: The normalized growth was 0.957 (inactive).

Question: And the normalized growth (locus YIL066C, strain RNR3, stronger effect = lower value)?
Answer: The normalized growth was 0.601 (active).

Question: What about the normalized growth (locus YIL073C, strain SPO22, stronger effect = lower value) of the same molecule?
Answer: The normalized growth was 0.844 (inactive).

Question: What about the normalized growth (locus YIL125W, strain kgd1, stronger effect = lower value) of the same molecule?
Answer: The normalized growth was 0.954 (inactive).

Question: What about the normalized growth (locus YIR030C, strain dcg1, stronger effect = lower value) of the same molecule?
Answer: Its normalized growth is 0.965 (inactive).

Question: And the normalized growth (locus YJL092W, strain hpr5, stronger effect = lower value)?
Answer: The normalized growth was 0.941 (inactive).

Question: What about the normalized growth (locus YJL095W, strain BCK1 (second series), stronger effect = lower value) of the same molecule?
Answer: The normalized growth was 0.97 (inactive).

Question: What about the normalized growth (locus YJL095W, strain BCK1, stronger effect = lower value) of the same molecule?
Answer: Its normalized growth is 0.646 (active) and 0.956 (inactive).

Question: What about the normalized growth (locus YJL115W, strain asf1, stronger effect = lower value) of the same molecule?
Answer: The normalized growth was 0.956 (inactive).

Question: What about the normalized growth (locus YJL129C, strain trk1, stronger effect = lower value) of the same molecule?
Answer: Its normalized growth is 0.856 (active).

Question: And the normalized growth (locus YJL134W, strain LCB3, stronger effect = lower value)?
Answer: The normalized growth was 0.975 (inactive).

Question: What about the normalized growth (locus YJL154C, strain vps35, stronger effect = lower value) of the same molecule?
Answer: The normalized growth was 0.95 (inactive).

Question: What about the normalized growth (locus YJL164C, strain tpk1, stronger effect = lower value) of the same molecule?
Answer: Its normalized growth is 0.953 (inactive).

Question: What about the normalized growth (locus YJL166W, strain qcr8, stronger effect = lower value) of the same molecule?
Answer: Its normalized growth is 0.987 (inactive).

Question: What about the normalized growth (locus YJL168C, strain set2, stronger effect = lower value) of the same molecule?
Answer: Its normalized growth is 0.989 (inactive).

Question: And the normalized growth (locus YJL187C, strain SWE1 (second series), stronger effect = lower value)?
Answer: The normalized growth was 0.86 (active).
